According to PubChem BioAssay (NCI):
The panel holds about 83,000 compounds, 20% with a hit somewhere; the sample as a whole holds those more often.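 The test compound was applied at a single concentration to cells in 96-well plates for 48 hours, and percent growth was recorded.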

Tests used:
Test in all cases: NCI-60 one-dose screen, 48 h (100 = growth as untreated, 0 = no growth, -100 = all killed)
Details in all cases: 10 µM; active = growth percent below 10; inactive = the rest
HCT-15 colon = tested on: HCT-15 colon
HT29 colon = tested on: HT29 colon
SNB-75 CNS = tested on: SNB-75 CNS
SNB-19 CNS = tested on: SNB-19 CNS
PC-3 prostate = tested on: PC-3 prostate
SK-MEL-5 melanoma = tested on: SK-MEL-5 melanoma
UACC-62 melanoma = tested on: UACC-62 melanoma
LOX IMVI melanoma = tested on: LOX IMVI melanoma
SK-MEL-28 melanoma = tested on: SK-MEL-28 melanoma

Measured: growth

N#CC1=CC2CN(Cc3ccccc3)C1C1C(=O)N(c3ccccc3)C(=O)C21 (stereo unspecified)
inactive: HCT-15 colon 96.5% | HT29 colon 103% | SNB-75 CNS 91.1% | SNB-19 CNS 101% | PC-3 prostate 101% | SK-MEL-5 melanoma 93.3% | UACC-62 melanoma 90.7% | LOX IMVI melanoma 89.2% | SK-MEL-28 melanoma 102%

CSc1ccc(-c2cc(-c3ccc(NC(=O)CCCN4CCCC4)cc3)nc(-c3ccc(NC(=O)CCCN4CCCC4)cc3)c2)cc1
inactive: HCT-15 colon 88.6% | HT29 colon 21.9% | SNB-75 CNS 45.2% | SNB-19 CNS 49.2% | PC-3 prostate 40.8% | SK-MEL-5 melanoma 91.8% | UACC-62 melanoma 93.4% | SK-MEL-28 melanoma 94.7%

CCOC(=O)C1C(C(=O)OCC)C2C(=O)C3C(C(=O)OCC)C(C(=O)OCC)C3C(=O)C12 (stereo unspecified)
inactive: HCT-15 colon 103% | HT29 colon 105% | SNB-75 CNS 99.9% | SNB-19 CNS 96.4% | PC-3 prostate 97.6% | SK-MEL-5 melanoma 100% | UACC-62 melanoma 101% | LOX IMVI melanoma 96.6% | SK-MEL-28 melanoma 105%
